For eleven sequences, binding signal results are on record in article PMC4081100, “A DNA-binding-site landscape and regulatory network analysis for NAC transcription factors in Arabidopsis thaliana”.

Experiment in all cases: universal protein binding microarray (PBM); transcription factors of Arabidopsis thaliana; high values mean tight binding
Conditions in all cases: protein: recombinant; tags: GST; chain copies: 2; dsDNA, one strand shown

The target in one assay is T1, GST-ANAC092(1-176) (Arabidopsis thaliana, UniProt Q9FKA0 1-176).
T1 sequence: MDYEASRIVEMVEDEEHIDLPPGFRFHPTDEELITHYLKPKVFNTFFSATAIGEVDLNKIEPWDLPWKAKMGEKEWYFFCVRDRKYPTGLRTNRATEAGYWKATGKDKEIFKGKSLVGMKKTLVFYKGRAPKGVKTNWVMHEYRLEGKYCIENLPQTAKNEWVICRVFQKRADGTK
Summed up: (§1)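 Each value is a normalised enrichment score (E-score) describing binding. The GST-tagged proteins, NAC-domain, full-length or DNA-binding-domain, were induced in cells (zinc-finger proteins with zinc acetate added) and purified on glutathione–Sepharose 4B. They were applied at 200 to 500 nM final, in duplicate, to double-stranded custom all-10-mer Agilent 4 × 180K arrays, and gapped and ungapped 8-mers were scored.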

The next assay concerns the target GST-NTL6(1-168) (Arabidopsis thaliana, UniProt Q9SCK6 1-168). A digest of the protocol: as §1
Another assay addresses T2, GST-ANAC019 NAC domain (Arabidopsis thaliana, UniProt Q9C932 14-162).
T2 sequence: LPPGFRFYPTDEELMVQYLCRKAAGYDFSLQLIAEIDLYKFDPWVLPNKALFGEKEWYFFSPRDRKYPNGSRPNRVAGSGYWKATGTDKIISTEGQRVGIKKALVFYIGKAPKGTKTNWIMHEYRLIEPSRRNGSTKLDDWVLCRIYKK
Summed up:
as §1

In a further assay the target is T3, GST-ANAC055(1-171) (Arabidopsis thaliana, UniProt Q9LDY8 1-171).
T3 sequence: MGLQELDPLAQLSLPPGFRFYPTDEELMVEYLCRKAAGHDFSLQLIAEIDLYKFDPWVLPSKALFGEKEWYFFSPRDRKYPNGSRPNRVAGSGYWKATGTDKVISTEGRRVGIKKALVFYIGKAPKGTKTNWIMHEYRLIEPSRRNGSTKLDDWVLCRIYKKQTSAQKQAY
Summed up:
as §1

The target in the next assay is T4, GST-ATAF1 NAC domain (Arabidopsis thaliana, UniProt Q39013 7-158).
T4 sequence: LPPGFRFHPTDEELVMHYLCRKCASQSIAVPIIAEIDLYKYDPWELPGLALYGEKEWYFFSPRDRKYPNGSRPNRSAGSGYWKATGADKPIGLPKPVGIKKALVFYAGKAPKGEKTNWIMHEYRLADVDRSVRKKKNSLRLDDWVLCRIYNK
Summed up: as §1

Assay [1] has as its target T5, GST-ANAC092(1-285) full length (Arabidopsis thaliana, UniProt Q9FKA0 1-285).
T5 sequence: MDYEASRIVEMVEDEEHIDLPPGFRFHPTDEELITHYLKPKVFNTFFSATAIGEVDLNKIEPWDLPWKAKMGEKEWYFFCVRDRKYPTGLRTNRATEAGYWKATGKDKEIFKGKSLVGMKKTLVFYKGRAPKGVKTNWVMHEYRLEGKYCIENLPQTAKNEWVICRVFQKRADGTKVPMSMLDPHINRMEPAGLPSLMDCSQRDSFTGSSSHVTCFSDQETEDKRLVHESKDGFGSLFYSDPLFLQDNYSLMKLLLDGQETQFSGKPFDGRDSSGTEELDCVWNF
A digest of the protocol: as §1

The next assay concerns the target T6, GST-NAP(1-166) (Arabidopsis thaliana, UniProt O49255 1-166).
T6 sequence: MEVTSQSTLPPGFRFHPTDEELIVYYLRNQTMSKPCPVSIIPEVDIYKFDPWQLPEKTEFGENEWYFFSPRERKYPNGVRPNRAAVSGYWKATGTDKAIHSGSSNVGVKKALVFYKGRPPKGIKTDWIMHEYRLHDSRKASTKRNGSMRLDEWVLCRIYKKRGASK
A digest of the protocol:
as §1

Another assay concerns the target T7, GST-NST2(1-184) (Arabidopsis thaliana, UniProt Q9M274 1-184).
T7 sequence: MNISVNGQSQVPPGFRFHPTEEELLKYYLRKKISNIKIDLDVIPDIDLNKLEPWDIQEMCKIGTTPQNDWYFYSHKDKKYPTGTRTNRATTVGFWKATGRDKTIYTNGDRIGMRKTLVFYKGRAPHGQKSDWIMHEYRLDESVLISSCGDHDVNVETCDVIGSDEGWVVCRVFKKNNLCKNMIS
A digest of the protocol:
as §1

The target in the next assay is T8, GST-NTL8 NAC domain (Arabidopsis thaliana, UniProt Q9XIN7 14-156).
T8 sequence: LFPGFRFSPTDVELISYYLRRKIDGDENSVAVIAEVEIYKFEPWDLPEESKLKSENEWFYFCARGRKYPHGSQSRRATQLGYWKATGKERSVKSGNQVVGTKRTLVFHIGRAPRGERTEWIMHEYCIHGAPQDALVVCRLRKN
Summed up:
as §1

For another assay, the target named is T9, GST-SND1(1-203) (Arabidopsis thaliana, UniProt Q9LPI7 1-203).
T9 sequence: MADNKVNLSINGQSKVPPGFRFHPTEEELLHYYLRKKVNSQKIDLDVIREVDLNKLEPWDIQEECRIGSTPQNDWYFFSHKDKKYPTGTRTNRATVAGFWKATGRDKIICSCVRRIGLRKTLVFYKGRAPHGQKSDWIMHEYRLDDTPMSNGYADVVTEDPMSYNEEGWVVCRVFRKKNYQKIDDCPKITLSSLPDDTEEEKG
A digest of the protocol: as §1

The next assay deals with T10, GST-VND3 NAC domain (Arabidopsis thaliana, UniProt Q9FH59 12-162).
T10 sequence: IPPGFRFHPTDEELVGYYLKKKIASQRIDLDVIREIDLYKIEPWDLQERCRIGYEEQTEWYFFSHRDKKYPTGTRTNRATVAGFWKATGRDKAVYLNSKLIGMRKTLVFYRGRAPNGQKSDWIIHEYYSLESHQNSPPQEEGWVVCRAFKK
A digest of the protocol: as §1

A further assay addresses T11, GST-VND7 NAC domain (Arabidopsis thaliana, UniProt Q9C8W9 9-158).
T11 sequence: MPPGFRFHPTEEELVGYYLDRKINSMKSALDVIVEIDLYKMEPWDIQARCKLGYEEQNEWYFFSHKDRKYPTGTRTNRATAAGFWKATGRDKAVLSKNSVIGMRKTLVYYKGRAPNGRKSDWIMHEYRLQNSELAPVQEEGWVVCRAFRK
Summed up:
as §1

Chain of GST-NTL6(1-168) (Q9SCK6 1-168): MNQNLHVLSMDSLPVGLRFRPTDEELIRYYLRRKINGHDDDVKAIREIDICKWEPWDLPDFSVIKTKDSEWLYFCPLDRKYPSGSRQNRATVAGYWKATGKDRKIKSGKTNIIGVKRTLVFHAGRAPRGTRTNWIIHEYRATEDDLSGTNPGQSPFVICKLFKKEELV

With ACGCAACA, the binding signal in the assay with GST-ANAC092(1-176) was 0.473 E-score; with GST-NTL6(1-168), 0.0917 E-score; with GST-ANAC019 NAC domain, 0.408 E-score; in the assay with GST-ANAC055(1-171), 0.35 E-score; with GST-ATAF1 NAC domain, 0.292 E-score; in assay [1], 0.484 E-score. Besides, the binding signal amounted to 0.399 E-score with GST-NAP(1-166); 0.4 E-score with GST-NST2(1-184); 0.0984 E-score with GST-NTL8 NAC domain; 0.467 E-score with GST-SND1(1-203); 0.347 E-score with GST-VND3 NAC domain; 0.406 E-score with GST-VND7 NAC domain.

Regarding CTACGTAA, the binding signal with GST-ANAC092(1-176) was 0.329 E-score; with GST-NTL6(1-168) it was 0.0836 E-score; in the assay with GST-ANAC019 NAC domain, 0.352 E-score; with GST-ANAC055(1-171), 0.295 E-score; with GST-ATAF1 NAC domain, 0.316 E-score; in assay [1], 0.378 E-score. In addition, the binding signal was 0.312 E-score in the assay with GST-NAP(1-166); 0.0582 E-score with GST-NST2(1-184); 0.105 E-score with GST-NTL8 NAC domain; 0.402 E-score with GST-SND1(1-203); 0.378 E-score with GST-VND3 NAC domain; 0.345 E-score in the assay with GST-VND7 NAC domain.

Consider GTTTCTTA, for which the binding signal with GST-ANAC092(1-176) was 0.226 E-score; with GST-NTL6(1-168), 0.435 E-score; with GST-ANAC019 NAC domain, 0.141 E-score; in the assay with GST-ANAC055(1-171), 0.185 E-score; with GST-ATAF1 NAC domain it was 0.257 E-score; in assay [1], 0.313 E-score. The binding signal in the assay with GST-NST2(1-184) turned out to be 0.311 E-score; in the assay with GST-NTL8 NAC domain it was 0.28 E-score; in the assay with GST-SND1(1-203), 0.33 E-score; with GST-VND3 NAC domain it was 0.16 E-score; with GST-VND7 NAC domain it was 0.0761 E-score.

Take AAGCAATC: the binding signal in the assay with GST-ANAC092(1-176) came to 0.384 E-score; in the assay with GST-NTL6(1-168), 0.324 E-score; with GST-ANAC019 NAC domain, 0.21 E-score; in the assay with GST-ANAC055(1-171) it was 0.0736 E-score; with GST-ATAF1 NAC domain, 0.108 E-score; in assay [1], 0.417 E-score. Besides, the binding signal was 0.327 E-score in the assay with GST-NST2(1-184); 0.264 E-score with GST-NTL8 NAC domain; 0.466 E-score in the assay with GST-SND1(1-203); 0.152 E-score in the assay with GST-VND3 NAC domain; 0.289 E-score in the assay with GST-VND7 NAC domain.

Turning to GAAGCAAC, the binding signal with GST-ANAC092(1-176) came to 0.372 E-score; in the assay with GST-NTL6(1-168), 0.399 E-score; with GST-ANAC055(1-171) it was 0.142 E-score; with GST-ATAF1 NAC domain, 0.103 E-score; in [1] it was 0.417 E-score; in the assay with GST-NST2(1-184), 0.282 E-score. Moreover, the binding signal with GST-NTL8 NAC domain amounted to 0.416 E-score; with GST-SND1(1-203) it was 0.443 E-score; with GST-VND3 NAC domain, 0.0788 E-score; with GST-VND7 NAC domain it was 0.228 E-score.

Take AAGCAACA: the binding signal with GST-ANAC092(1-176) is 0.387 E-score; with GST-NTL6(1-168), 0.333 E-score; with GST-ANAC055(1-171), 0.134 E-score; with GST-ATAF1 NAC domain, 0.0645 E-score; in [1], 0.405 E-score; with GST-NST2(1-184), 0.342 E-score. The binding signal in the assay with GST-NTL8 NAC domain was 0.194 E-score; with GST-SND1(1-203), 0.439 E-score; with GST-VND3 NAC domain, 0.0696 E-score; with GST-VND7 NAC domain, 0.146 E-score.

Take GTGGAGTA: the binding signal with GST-ANAC092(1-176) was found to be 0.275 E-score; with GST-NTL6(1-168), 0.0723 E-score; with GST-ANAC055(1-171), 0.0843 E-score; with GST-ATAF1 NAC domain, 0.217 E-score; in [1], 0.332 E-score; with GST-NAP(1-166), 0.0918 E-score. The binding signal came out at 0.242 E-score with GST-NST2(1-184), 0.402 E-score with GST-SND1(1-203), 0.0649 E-score with GST-VND3 NAC domain and 0.15 E-score in the assay with GST-VND7 NAC domain.

For the sequence ACGCTACA, the binding signal was found to be 0.27 E-score in the assay with GST-ANAC092(1-176); 0.051 E-score with GST-NTL6(1-168); 0.0711 E-score with GST-ANAC055(1-171); 0.0647 E-score in the assay with GST-ATAF1 NAC domain; 0.404 E-score in assay [1]; 0.0555 E-score in the assay with GST-NAP(1-166). In addition, the binding signal stood at 0.249 E-score with GST-NST2(1-184), 0.402 E-score with GST-SND1(1-203), 0.101 E-score with GST-VND3 NAC domain and 0.0811 E-score with GST-VND7 NAC domain.

On to ATAGCGTA, for which the binding signal with GST-ANAC092(1-176) came out at 0.437 E-score; in the assay with GST-NTL6(1-168) it was 0.0935 E-score; in the assay with GST-ANAC055(1-171) it was 0.136 E-score; with GST-ATAF1 NAC domain, 0.165 E-score; in assay [1], 0.438 E-score; in the assay with GST-NAP(1-166) it was 0.128 E-score. The binding signal with GST-NST2(1-184) was 0.355 E-score; with GST-SND1(1-203), 0.476 E-score; with GST-VND3 NAC domain it was 0.137 E-score; in the assay with GST-VND7 NAC domain, 0.254 E-score.

Turning to ACTTAACC, the binding signal worked out at 0.197 E-score in the assay with GST-ANAC092(1-176); 0.402 E-score in the assay with GST-NTL6(1-168); 0.17 E-score with GST-ANAC019 NAC domain; 0.115 E-score with GST-ANAC055(1-171); 0.132 E-score in the assay with GST-ATAF1 NAC domain; 0.186 E-score in assay [1]. Besides, the binding signal in the assay with GST-NST2(1-184) was 0.164 E-score; with GST-NTL8 NAC domain, 0.243 E-score; with GST-SND1(1-203), 0.221 E-score; with GST-VND3 NAC domain, 0.203 E-score; in the assay with GST-VND7 NAC domain, 0.209 E-score.

GTTGCTTA: the binding signal came out at 0.342 E-score with GST-ANAC092(1-176); 0.425 E-score in the assay with GST-NTL6(1-168); 0.0695 E-score with GST-ANAC055(1-171); 0.0821 E-score with GST-ATAF1 NAC domain; 0.393 E-score in assay [1]; 0.327 E-score in the assay with GST-NST2(1-184). Moreover, the binding signal with GST-NTL8 NAC domain stood at 0.13 E-score; with GST-SND1(1-203), 0.469 E-score; with GST-VND3 NAC domain, 0.0814 E-score; with GST-VND7 NAC domain, 0.14 E-score.
